Measurements published in PubChem BioAssay (NCI).
About 83,000 compounds went through this panel and 20% of them were active in at least one assay; those are over-represented in the sample as a whole.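 Single-dose data. Exposure time 48 hours. Values below 10 considered active.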 Values without a mark were called inactive. Active and inactive are the calls of the source.

The compounds below were run on RPMI-8226 leukemia (assay: NCI-60 one-dose screen, 48 h (100 = growth as untreated, 0 = no growth, -100 = all killed)). Details: 10 µM unless noted.
Method: Growth inhibition of the RPMI-8226 human tumor cell line is measured as a screen for anti-cancer activity. Cells are grown in 96 well plates and exposed to the test compound for 48 hours. Compounds are tested at a single concentration, which is 10^-5 M for most compounds. The reported endpoint is percent growth (GI% or GIPRCNT), where numbers from 0 - 100% represent growth inhibition, and numbers from -100% - 0 represent cell death. For example, a value of 40 represents 60% growth inhibition. A value of 0 means no net growth occurred over the course of the experiment. A value of -40 indicates 40% of cells at the beginning of the experiment died by the end of the experiment. A value of -100 means all cells are dead at the end of the experiment.
NCI-60 Human Tumor Cell Lines Screen was performed using the standard one-dose NCI protocol, which is described in more detail at https://dtp.cancer.gov/discovery_development/nci-60/default.htm.
Compounds with GIPRCNT values below 10 were considered active. Activity score was based on GIPRCNT using the following formula: […]
Score is 0 for GIPRCNT values of 100 or above, 50 for GIPRCNT values of 0, and 100 for GIPRCNT values of -100.

SMILES	growth
COC(=O)[C@@H]1CCCN1C(=O)[C@@H]1CCCN1C(=O)[C@H](Cc1ccccc1)NC(=S)Nc1cc(C(F)(F)F)cc(C(F)(F)F)c1	43.9%
CN(C)c1ccc(N=Nc2ccccn2)c(O)c1	16.2%
Cc1cc(C)c2nc3nc(C)cc(C)c3c(N)c2c1	-13.5% (active)
CSc1nc(Nc2cccc(NC(=O)/C(C#N)=C/c3c(Cl)cccc3Cl)c2)c(C#N)c(-c2cccc([N+](=O)[O-])c2)n1	26.8%
CN(C)S(=O)(=O)c1cccc(-c2nc3sc4c(c3c(=O)[nH]2)CCCC4)c1	23.9%
CC1=C(O)C(=O)C(C(C#N)(C#N)C(C#N)C#N)C1 (stereo not given)	106%
Cc1ccc(O)c(N2C(=NCc3ccco3)NS(=O)(=O)c3cnccc32)c1	65.7%
C#CCOc1ccc2ncnc(Nc3cccc(CNC(=O)C=C)c3)c2c1	101% [8.25 µM]
Cc1nc2c3c(-c4ccccc4)c(-c4ccccc4)oc3ncn2n1	92.7%
COc1cc2nc(N3CCCC3)nc(Nc3ccccc3)c2cc1OC	-19.8% (active)
CSc1nc(Nc2cccc(NC(=O)CCl)c2)c(C#N)c(-c2cccc([N+](=O)[O-])c2)n1	-14.1% (active)
Cc1nc(/N=C(\N)NC(=O)Nc2cccc([N+](=O)[O-])c2)sc1C	74.3%
COc1cccc(-c2nc3sccn3c2-c2ccnc(NCCCNS(=O)(=O)c3cccc(F)c3)c2)c1	-19.9% (active)
O=C(N/N=C/c1ccccc1O)c1ccccc1Nc1ccnc(C(F)(F)F)c1	-22% (active)
Clc1ccc2c(NCCNc3nc(N4CCOCC4)nc4ccccc34)ccnc2c1	-37% (active)
Cc1ccc(C2Oc3ccccc3C3CC(c4cccs4)=NN32)cc1 (stereo not given)	95.3%
C=CCSSC1N=CNc2nc[nH]c21 (stereo not given)	-15.1% (active)
Cc1cc(Nc2ccc(C)c(Cl)c2)n2nc(C(F)(F)F)nc2n1	51.6%
COC(=O)c1ccc(Cn2cnc3c(N)ncnc32)cc1	104%
c1ccc(-c2c(-c3ccccc3)[n+](Cc3ccc4ccccc4c3)c(-c3ccc(-c4nc5ccccc5s4)cc3)n2Cc2ccc3ccccc3c2)cc1	-40.5% (active)

SMILES	growth
Cn1c(NCCc2ccc(O)c(O)c2)nc2c1c(=O)n(Cc1ccc(Br)cc1)c(=O)n2C	25.6%
Cn1nc(N)c2cc([C@@H]3Nc4ccc5[nH]ncc5c4[C@H]4C5CCC(C5)[C@@H]34)ccc21 (stereo not given in full)	47.8%
COc1cc(/C=C/C(=O)c2cccnc2Nc2ccc(F)cc2)cc(OC)c1OC	1.24% (active)
CC(C)c1c(C(=O)c2ccccc2)c(-c2ccccc2)c(-c2ccc(F)cc2)n1CC[C@@H](O)C[C@@H](O)CC(=O)O	67.1%
Cc1ccc(NS(=O)(=O)c2ccc(-c3cnc(C4CC4)o3)cc2)cc1C	12.4%
O=C1C=C(O)C(=O)C(CC2=C(O)C(=O)C=C(O)C2=O)=C1O	107%
COc1ccc(-c2cc(C(=O)N=Nc3c(O)[nH]c4ccc(Br)cc34)no2)cc1	107%
CC1=CC(=NN=c2cc(C)n([O-])c(C)c2)C=C(C)[N+]1=O	67.4%
CC[C@@H]1O[C@H](O[C@@H](c2cnc[nH]2)[C@H](NC(=O)c2nc([C@H](CC(N)=O)NC[C@@H](N)C(N)=O)nc(N)c2C)C(=O)N[C@H](C)[C@H](O)[C@H](C)C(=O)N[C@@H](C(=O)NCCc2nc(-c3nc(C(=O)NCCCCN=C(N)N)cs3)cs2)[C@@H](C)O)[C@H](O[C@@H]2O[C@H](CO)[C@H](O)[C@H](OC(N)=O)[C@@H]2O)[C@H](C)[C@@H]1C	73%
c1ccc(Cn2cc(-c3nc4ccccc4s3)c3cccnc32)cc1	99.9%
O=c1cc(CSc2nnc(-c3ccc(F)cc3)o2)c2ccc3ccccc3c2o1	101%
O=S(=O)(Nc1ccc(Cl)c(F)c1)c1ccc(-c2cnc(C3CC3)o2)cc1	21.2%
C=CCSSc1ncnc2c1ncn2C1OC(CO)C(O)C1O (stereo not given)	-8.17% (active)
COc1cc(/C=C/c2cc(O)c3cc(C(C)=O)c(=O)oc3c2)cc2c1O[C@]1(C)CC[C@@H](O)C(C)(C)[C@H]1C2	-22.6% (active)
C#Cc1cccc(NC(=O)c2ccccc2NC(=O)CCl)c1	99.5% [8.25 µM]
COc1ccc(C2CC(c3ccc4ccccc4c3)=NN2/C=C2\SC(=S)N(NC(=O)Cc3ccccc3Nc3c(Cl)cccc3Cl)C2=O)cc1 (stereo not given)	-10.1% (active)
CCC#CC[C@H](O)C/C=C1/C(=O)C=C[C@@H]1C/C=C\CCCC(=O)OC	-13.6% (active)
COc1cc(/C=C/C(=O)c2c(C)oc3nc[nH]c(=O)c23)cc(OC)c1OC	61.9%
O=S(=O)(Nc1ccc(OC(F)F)cc1)c1ccc(-c2cnc(C3CC3)o2)cc1	52.8%
COC(=O)[C@]12CCC(C)(C)C[C@H]1[C@H]1C(=O)C[C@@H]3[C@@]4(C)c5c([nH]c6ccccc6c5=O)C(C)(C)[C@@H]4CC[C@@]3(C)[C@]1(C)CC2	34.9%
